For 26 molecules, outcome and AC50 results are on record in PubChem BioAssay (EPA / NIEHS).

Active and inactive are the calls of the source. The calls were made as follows: active = hit-call score of the fitted dose curve at least 0.9, where 1 is the maximum; inactive = score below 0.9.

The test is described as follows: ATG_TAL_CIS: Attagene CIS-FACTORIAL HepG2 Assay for human TAL Basal Promoter (AID 2282966).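 Also: background control endpoint measuring basal TAL promoter reporter mRNA not a specific factor.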 Conditions: HepG2 Attagene cis-factorial TAL promoter reporter; actives raise or lower the signal. An outline of the steps:
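Steps: transfect HepG2 with multiple reporter transcription units; dose 24 h; isolate RNA, reverse-transcribe, PCR-amplify, label with 6-FAM, digest with HpaI; resolve by capillary electrophoresis. Bidirectional fitting against DMSO baseline.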
Consider `CCCCCCC#CC(=O)OC`, for which the result was inactive. Consider `COc1ccnc(CS(=O)c2nc3cc(OC(F)F)ccc3[nH]2)c1OC` (stereo unspecified), for which the call was inactive. As for `Clc1nc(C(Cl)(Cl)Cl)c(Cl)c(Cl)c1Cl`, the AC50 was 57.2 µM (active). As to `C=C(C)C1CCC(C)CC1O` (stereo unspecified), the outcome was inactive.

Consider `CSc1nc(NC2CC2)nc(NC(C)(C)C)n1`, for which the molecule was called inactive. For `CCO[Si](CCCS)(OCC)OCC`, the result was inactive.

On to `CCCCC[Si](OCC)(OCC)OCC`, for which the result was inactive. Still for that read-out and setting: next, `CC(=O)O[C@H](CC(=O)[O-])C[N+](C)(C)C`: “inactive”.

Regarding `CCCCCCCCCCCCSC`, the result was inactive.

For `O=C[C@@H](O)[C@H](O)[C@H](O)CO`, the result was inactive. Same read-out and setting: next, `OC1OC[C@@H](O)[C@H](O)[C@H]1O` (stereo partly specified): “inactive”.

Take `CCCCCCCCCCN`: the outcome was inactive. The same measure, in the same setting: next, `Cc1ccc(S)cc1`: “inactive”.

On to `CC(CN1c2ccccc2Sc2ccccc21)N(C)C` (stereo unspecified), for which the concentration at half-maximal activity (AC50) was 50.2 µM (active).

Consider `Clc1ccc2c(c1)C(N1CCNCC1)=Nc1ccccc1O2`, for which the molecule was called inactive. The same measure, in the same setting: next, `CC1(C)[C@H]2CC[C@]1(C)[C@H](O)C2`: “inactive”. Still for that read-out and setting: next, `CN1Cc2c(N)cccc2C(c2ccccc2)C1` (stereo unspecified): “inactive”; `OCCCCCO`: “inactive”; `O=c1[nH]c(=O)n([C@H]2CCCO2)cc1F`: “inactive”. The same measure, in the same setting: the same measure for `O=C(O)CCSCCC(=O)O`: “inactive”. As to `CCCC[n+]1ccccc1`, the outcome was inactive. Same read-out and setting: next, `CCC/C=C/C=O`: “inactive”; `O=C(Nc1ccccc1)c1cc([N+](=O)[O-])ccc1Cl`: “inactive”. Same read-out and setting: next, `C[C@H]1C[C@@H]2[C@H]([C@@H](O)C[C@@]3(C)[C@H]2CC[C@]3(O)C(=O)CO)[C@@]2(C)C=CC(=O)C=C12`: “inactive”; `COc1c(Cl)c(Cl)c(Cl)c(Cl)c1Cl`: “inactive”. On to `O=C(O)c1cn(C2CC2)c2cc(N3CCNCC3)c(F)cc2c1=O`, for which the molecule was called inactive.
